G9a inh: inhibitors of human histone lysine methyltransferase G9a; actives 8.8% (n = 350,000); G9a H3K9 monomethylation, AlphaScreen, 2 h; Potency, µM (top dose mostly 102 µM), usual class: inhibitors; also: nearly all actives have a fitted effect of over 75% in size
Target sequence (Q96KQ7 913-1193 limits assumed): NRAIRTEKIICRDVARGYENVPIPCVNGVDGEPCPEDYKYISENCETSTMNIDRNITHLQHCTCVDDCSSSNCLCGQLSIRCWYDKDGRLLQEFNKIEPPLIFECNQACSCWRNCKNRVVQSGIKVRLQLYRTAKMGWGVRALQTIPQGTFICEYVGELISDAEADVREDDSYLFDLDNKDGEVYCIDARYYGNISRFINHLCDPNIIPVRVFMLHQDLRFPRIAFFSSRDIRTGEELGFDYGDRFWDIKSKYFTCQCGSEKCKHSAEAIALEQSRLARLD
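Quantitative HTS format: methyltransferase activity on a biotin-tagged H3K9 peptide is measured by AlphaScreen, using a rabbit anti-monomethyl-H3K9 antibody with streptavidin donor and anti-IgG acceptor beads. Final levels are 20 nM enzyme, 500 nM peptide, 20 uM SAM; 2 h RT.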
BAZ2B block: BAZ2B (human) inhibition; AID 504333; Q9UIF8; Potency, µM (top dose mostly 114 µM), usual class: inhibitors; AlphaScreen BAZ2B-H3K14Ac peptide displacement; actives 4.4% (n = 360,000); also: nearly all actives have a fitted effect of over 60% in size
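AlphaScreen luminescence quantifies BAZ2B engagement of H3K14Ac peptide; the protein and biotinylated peptide are both at 50 nM final, buffer PBS pH 7.4 with 0.01% Tween-20, all steps at room temperature.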
PI5P4K alpha inh: blocks human PI5P4K alpha kinase activity. P48426. PI5P4Kalpha enzyme, ADP-Glo luminescence, 60 min; stronger effect = lower value. max response, %. actives 1.2% (n = 330,000). AID 652105; active = max response of -50% or lower; inconclusive = between -30% and -50%; inactive = -30% or higher; also: value at the top dose of about 77 µM
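Reactions run in 0.038 M HEPES pH 7.4, 0.28 mM EGTA, 0.1% CHAPS and 5% DMSO, with PI5P4Kalpha, substrate, compound and 5 microM ATP final, one hour at room temperature. Readout is ADP-Glo luminescence.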
JMJD2A Tudor: JMJD2A Tudor domain (human) inhibition | Potency, µM (doses to about 114 µM), actives largely listed as inhibitors | AlphaScreen JMJD2A-Tudor / H3K4me3 peptide binding | actives 4.4% (n = 390,000) | O75164 | AID 504339; also: nearly all actives have a fitted effect of over 50% in size
PLK1 PBD block: inhibitors of human PLK1 polo-box domain binding; P53350; Plk1 PBD binding of FITC phosphopeptide, fluorescence polarization; AID 720504; Potency, µM, most hits filed as inhibitors; actives 2.8% (n = 360,000); also: series mostly up to about 57 µM; nearly all actives have a fitted effect of over 65% in size
HP1b chromo inh: HP1-beta chromodomain-methylated histone interaction inhibition | AlphaScreen HP1-beta / biotin-H3K9me3 peptide binding | Potency, µM (series often up to 114 µM), actives largely listed as inhibitors | actives 0.56% (n = 390,000); also: nearly all actives have a fitted effect of over 70% in size
Target sequence (P83916 whole entry, looked up): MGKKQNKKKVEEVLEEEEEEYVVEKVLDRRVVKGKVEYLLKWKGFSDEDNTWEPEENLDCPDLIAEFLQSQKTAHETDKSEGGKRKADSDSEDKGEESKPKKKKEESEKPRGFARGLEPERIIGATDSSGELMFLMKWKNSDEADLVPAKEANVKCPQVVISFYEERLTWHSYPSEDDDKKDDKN
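Compound inhibition of the preformed complex between 50 nM HP1-beta and 50 nM biotinylated H3K9me3 peptide was read by AlphaScreen. Buffer was PBS pH 7.4 with 0.01% Tween-20. Incubations ran 30 min at room temperature, with 10 ug/mL donor/acceptor beads.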
Each line names hits and unclear results; the compound was inactive in the other large screens. Compounds with a hit are over-represented: about 12% of the library has one in this group of screens. Unless noted, calls follow the shape of the dose curve; as a rule, active = well fitted curve in the direction sought with a large enough effect; inconclusive = small, poorly fitted or top-dose-only effect, or another doubt; inactive = no such curve, though single readings can be large; an effect the other way counts as inactive or inconclusive.

COc1ccc(CCN2C(=O)c3[nH]nc(-c4ccccc4O)c3C2c2ccccc2)cc1 (stereo not drawn)	none (no result: PI5P4K alpha inh, PLK1 PBD block)
CCOC(=O)c1csc(NC(=O)CSc2nnnn2-c2ccc(OC)cc2)n1	none (no result: PI5P4K alpha inh)
O=C(NCC(c1cccs1)N1CCOCC1)c1ccccc1NS(=O)(=O)c1cc([N+](=O)[O-])ccc1Cl (stereo not drawn)	G9a inh 45µM
Cn1cnnc1SCc1ccccc1	G9a inh 1.26µM
O=C1OC(Nc2nc(-c3ccc(F)cc3)cs2)c2ccccc21 (stereo not drawn)	none
O=C(O)c1ccccc1SC1=NS(=O)(=O)c2ccccc21	none (no result: G9a inh, BAZ2B block, PI5P4K alpha inh, PLK1 PBD block, HP1b chromo inh)
CC(=O)Nc1ccc(S(=O)(=O)/N=C2/NC(=O)/C(=C\c3ccco3)S2)cc1	G9a inh 22µM, BAZ2B block inconclusive, PLK1 PBD block inconclusive
CC1=CC(C)(C)N(S(=O)(=O)c2ccc(C)cc2)c2ccc(C)cc21	none (no result: PI5P4K alpha inh)
CC[C@]1(C(=O)OC)[C@H]2C(=O)N(Cc3ccccc3)C(=O)[C@H]2[C@H]2CN=C(SCc3ccc(C)cc3)N21	none (no result: G9a inh, BAZ2B block)
CCN(CC)S(=O)(=O)c1ccc(N2CC(C(=O)NCc3ccco3)CC2=O)cc1 (stereo not drawn)	none (no result: G9a inh, BAZ2B block, JMJD2A Tudor, HP1b chromo inh)
Brc1cccc(CNCC2CCCO2)c1 (stereo not drawn)	none (no result: G9a inh)
O=C(NNC(=O)c1ccccc1O)c1ccc(Cl)c(S(=O)(=O)N2CCCCC2)c1	none
Cc1ccc2c(c1)C(=O)C(=O)N2CC1COc2ccccc2O1 (stereo not drawn)	G9a inh 50µM, BAZ2B block inconclusive, JMJD2A Tudor inconclusive, PLK1 PBD block inconclusive, HP1b chromo inh inconclusive
CCN(CC)CCOc1ccc(-c2nc3cc(Cl)ccc3s2)cc1	none (no result: BAZ2B block, PI5P4K alpha inh, JMJD2A Tudor, PLK1 PBD block, HP1b chromo inh)
O=[N+]([O-])c1ccc(O)c(/C=N/Nc2ccc(Cl)nn2)c1	BAZ2B block 3.98µM, JMJD2A Tudor 7.94µM (no result: G9a inh)
COc1ccc(N2CCN(CC(=O)NC(=O)NC(C)(C)C)CC2)cc1	G9a inh 79µM
Cn1cc(C=O)c2ccccc21	none
O=C(Cn1cnc2ccccc21)Nc1cccc(S(=O)(=O)N2CCCC2)c1	G9a inh inconclusive
O=C(c1ccc2c(=O)n(Cc3ccccc3)c(=S)[nH]c2c1)N1CCOCC1	G9a inh inconclusive
CCSCCNC(=O)c1cc(-n2cnnc2)ccc1Cl	G9a inh 2.51µM
CC[n+]1c(/C=C/c2ccc(N(C)C)cc2)ccc2ccccc21	G9a inh 14µM, BAZ2B block 40µM, JMJD2A Tudor inconclusive, HP1b chromo inh inconclusive
COc1ccc(Cn2c(CCC(=O)Nc3cc(OC)c(OC)c(OC)c3)nc3cccnc32)cc1	BAZ2B block inconclusive (no result: PI5P4K alpha inh, PLK1 PBD block)
O=S(=O)(/N=C(\Sc1ccc(Cl)cc1)c1ccccc1)c1ccccc1	PLK1 PBD block 2.67µM
CN(C)CCCN(C(=O)c1ccc([N+](=O)[O-])s1)c1nc2cc3c(cc2s1)OCCO3	G9a inh 44.7µM, BAZ2B block inconclusive, JMJD2A Tudor inconclusive
Cc1cc(C)c(C#N)c(SCC(=O)N2CCN(Cc3ccccc3)CC2)n1	G9a inh inconclusive
Cc1ccc(NC(=S)c2nc3ccccc3[nH]2)c(C)c1	G9a inh inconclusive, BAZ2B block 28.2µM, JMJD2A Tudor inconclusive, PLK1 PBD block inconclusive, HP1b chromo inh inconclusive
CC(=O)O[C@H]1C[C@H]2CC[C@@H]3[C@@H](CC[C@]4(C)[C@H](OC(C)=O)[C@H]([N+]5(C)CCCCC5)C[C@@H]34)[C@]2(C)C[C@H]1[N+]1(C)CCCCC1	none (no result: BAZ2B block, PI5P4K alpha inh, JMJD2A Tudor, PLK1 PBD block, HP1b chromo inh)
CC(NS(=O)(=O)c1ccc2c(c1)OCCO2)c1ccccc1 (stereo not drawn)	none
CC(Oc1ccc(F)cc1)C(=O)Nc1cc(C(F)(F)F)ccc1-n1cncn1 (stereo not drawn)	G9a inh 56µM
CCCCCOC(=O)Cn1c(=O)c2c(nc(N3CCOCC3)n2C)n(C)c1=O	G9a inh 10µM, JMJD2A Tudor inconclusive (no result: PI5P4K alpha inh)
FC(F)(F)c1cccc(OCCN2CCN(Cc3ccccc3)CC2)c1	G9a inh 11µM, BAZ2B block 50µM, JMJD2A Tudor 0.89µM, HP1b chromo inh inconclusive
CCCCN(C(=O)CSc1nnc(Nc2ccc(C)c(C)c2)s1)c1c(N)n(Cc2ccccc2)c(=O)[nH]c1=O	G9a inh inconclusive, PI5P4K alpha inh -69
CCc1ccc(NC(=O)CCn2cnc3ccccc3c2=O)cc1	JMJD2A Tudor 79µM (no result: PI5P4K alpha inh, PLK1 PBD block)
COc1cc(OC)c2c(-c3cccc(-c4ccc(F)c(Cl)c4)c3)cc(=O)oc2c1	none (no result: G9a inh, BAZ2B block)
CCS(=O)(=O)N1Cc2ccccc2CC1C(=O)N1CCN(c2ccccc2)CC1 (stereo not drawn)	BAZ2B block 50µM, PI5P4K alpha inh inconclusive, JMJD2A Tudor 25µM, HP1b chromo inh inconclusive

Screening results (PubChem)
